Screen size: about 5,500 compounds; about 2,000 (36%) were called active. Roughly 18% stayed inconclusive and do not appear here. Cut-off read from the data, not from the text of the source: active = normalized growth mostly below about 0.91 (no sharp cut-off); inconclusive = no clear call, values can overlap the other calls; inactive = mostly above about 0.92. The list shows a part of the results.
Assay: chemical genetic growth profiling, strain panel (AID 1159580);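 note: tested at 20 µM; growth read once vehicle control cultures reached saturation at 30 °C; 1 = growth at the plate median or of vehicle wells; lower values mean less growth of the strain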
Conditions: growth OD

Measured: normalized growth

C[N+](C)(C)CC(=O)[O-]
inactive: S. cerevisiae deletion strains, locus YJR075W, strain HOC1, stronger effect = lower value 0.977 | S. cerevisiae deletion strains, locus YKL009W, strain mrt4, stronger effect = lower value 0.972 | S. cerevisiae deletion strains, locus YKL068W, stronger effect = lower value 0.976 | S. cerevisiae deletion strains, locus YKL085W, strain MDH1 (second series), stronger effect = lower value 0.978 | S. cerevisiae deletion strains, locus YKL085W, strain MDH1, stronger effect = lower value 0.978 | S. cerevisiae deletion strains, locus YKL160W, strain elf1, stronger effect = lower value 0.995 | S. cerevisiae deletion strains, locus YKL190W, strain CNB1, stronger effect = lower value 0.976 | S. cerevisiae deletion strains, locus YKR001C, strain vps1, stronger effect = lower value 0.982 | S. cerevisiae deletion strains, locus YKR026C, strain gcn3, stronger effect = lower value 1.02 | S. cerevisiae deletion strains, locus YKR091W, strain srl3, stronger effect = lower value 0.976 | S. cerevisiae deletion strains, locus YLL001W, strain dnm1, stronger effect = lower value 0.949 | S. cerevisiae deletion strains, locus YLL026W, stronger effect = lower value 0.982 | S. cerevisiae deletion strains, locus YLL041C, strain sdh2, stronger effect = lower value 0.963 | S. cerevisiae deletion strains, locus YLR027C, strain aat2, stronger effect = lower value 0.989 | S. cerevisiae deletion strains, locus YLR039C, strain RIC1, stronger effect = lower value 0.952 | S. cerevisiae deletion strains, locus YLR058C, strain SHM2, stronger effect = lower value 1 | S. cerevisiae deletion strains, locus YLR102C, strain apc9, stronger effect = lower value 0.992 | S. cerevisiae deletion strains, locus YLR113W, strain HOG1, stronger effect = lower value 0.981 | S. cerevisiae deletion strains, locus YLR221C, strain rsa3, stronger effect = lower value 1 | S. cerevisiae deletion strains, locus YLR258W, strain gsy2, stronger effect = lower value 0.985 | S. cerevisiae deletion strains, locus YLR262C, strain YPT6 (second series), stronger effect = lower value 0.948 | S. cerevisiae deletion strains, locus YLR262C, strain YPT6, stronger effect = lower value 0.938 | S. cerevisiae deletion strains, locus YLR268W, strain sec22, stronger effect = lower value 0.96 | S. cerevisiae deletion strains, locus YLR320W, strain mms22, stronger effect = lower value 1.01 | S. cerevisiae deletion strains, locus YLR330W, strain CHS5, stronger effect = lower value 0.99 | S. cerevisiae deletion strains, locus YLR342W, strain FKS1 (second series), stronger effect = lower value 1.04 | S. cerevisiae deletion strains, locus YLR342W, strain FKS1, stronger effect = lower value 0.988 | S. cerevisiae deletion strains, locus YLR357W, strain rsc2, stronger effect = lower value 0.969 | S. cerevisiae deletion strains, locus YLR370C, strain arc18, stronger effect = lower value 0.985 | S. cerevisiae deletion strains, locus YLR371W, strain rom2, stronger effect = lower value 0.993 | S. cerevisiae deletion strains, locus YLR384C, strain iki3, stronger effect = lower value 0.967 | S. cerevisiae deletion strains, locus YLR418C, strain cdc73, stronger effect = lower value 0.99 | S. cerevisiae deletion strains, locus YML016C, strain PPZ1, stronger effect = lower value 1.01 | S. cerevisiae deletion strains, locus YML032C, strain rad52, stronger effect = lower value 0.97 | S. cerevisiae deletion strains, locus YML120C, strain ndi1, stronger effect = lower value 0.98 | S. cerevisiae deletion strains, locus YML124C, strain tub3, stronger effect = lower value 0.992 | S. cerevisiae deletion strains, locus YMR058W, strain fet3, stronger effect = lower value 0.987 | S. cerevisiae deletion strains, locus YMR078C, strain ctf18, stronger effect = lower value 0.981 | S. cerevisiae deletion strains, locus YMR125W, strain sto1, stronger effect = lower value 0.951 | S. cerevisiae deletion strains, locus YMR129W, stronger effect = lower value 0.975 | S. cerevisiae deletion strains, locus YMR205C, strain PFK2, stronger effect = lower value 0.986 | S. cerevisiae deletion strains, locus YMR223W, strain ubp8, stronger effect = lower value 1.03 | S. cerevisiae deletion strains, locus YMR231W, strain pep5, stronger effect = lower value 0.972 | S. cerevisiae deletion strains, locus YMR263W, strain SAP30, stronger effect = lower value 0.977 | S. cerevisiae deletion strains, locus YMR307W, strain GAS1, stronger effect = lower value 1.04 | S. cerevisiae deletion strains, locus YNL067W, strain RPL9B, stronger effect = lower value 0.982 | S. cerevisiae deletion strains, locus YNL071W, strain lat1, stronger effect = lower value 0.989 | S. cerevisiae deletion strains, locus YNL128W, strain TEP1, stronger effect = lower value 0.989 | S. cerevisiae deletion strains, locus YNL153C, strain GIM3, stronger effect = lower value 0.985 | S. cerevisiae deletion strains, locus YNL183C, strain NPR1, stronger effect = lower value 0.938 | S. cerevisiae deletion strains, locus YNL209W, strain ssb2, stronger effect = lower value 0.995 | S. cerevisiae deletion strains, locus YNL233W, strain BNI4, stronger effect = lower value 0.997 | S. cerevisiae deletion strains, locus YNL248C, strain rpa49, stronger effect = lower value 1.01 | S. cerevisiae deletion strains, locus YNL250W, strain rad50, stronger effect = lower value 0.991 | S. cerevisiae deletion strains, locus YNL271C, strain bni1, stronger effect = lower value 0.992 | S. cerevisiae deletion strains, locus YNL298W, strain CLA4, stronger effect = lower value 0.97 | S. cerevisiae deletion strains, locus YNL307C, strain MCK1, stronger effect = lower value 0.999 | S. cerevisiae deletion strains, locus YNL322C, strain KRE1 (second series), stronger effect = lower value 0.964 | S. cerevisiae deletion strains, locus YNL322C, strain KRE1, stronger effect = lower value 0.99 | S. cerevisiae deletion strains, locus YNR049C, strain mso1, stronger effect = lower value 0.974 | S. cerevisiae deletion strains, locus YNR052C, strain pop2, stronger effect = lower value 0.984 | S. cerevisiae deletion strains, locus YOL006C, strain TOP1, stronger effect = lower value 0.975 | S. cerevisiae deletion strains, locus YOL012C, strain htz1 0.729 | S. cerevisiae deletion strains, locus YOL147C, strain pex11, stronger effect = lower value 1 | S. cerevisiae deletion strains, locus YOR001W, strain rrp6, stronger effect = lower value 0.969 | S. cerevisiae deletion strains, locus YOR061W, strain CKA2, stronger effect = lower value 1 | S. cerevisiae deletion strains, locus YOR069W, strain VPS5, stronger effect = lower value 0.995 | S. cerevisiae deletion strains, locus YOR070C, strain gyp1, stronger effect = lower value 0.994 | S. cerevisiae deletion strains, locus YOR080W, strain dia2, stronger effect = lower value 0.951 | S. cerevisiae deletion strains, locus YOR083W, strain WHI5, stronger effect = lower value 0.971 | S. cerevisiae deletion strains, locus YOR106W, strain vam3, stronger effect = lower value 0.925 | S. cerevisiae deletion strains, locus YOR136W, strain idh2, stronger effect = lower value 0.985 | S. cerevisiae deletion strains, locus YOR144C, strain elg1, stronger effect = lower value 0.991 | S. cerevisiae deletion strains, locus YOR184W, strain ser1, stronger effect = lower value 0.989 | S. cerevisiae deletion strains, locus YOR231W, strain MKK1, stronger effect = lower value 0.986 | S. cerevisiae deletion strains, locus YOR265W, strain rbl2, stronger effect = lower value 0.985 | S. cerevisiae deletion strains, locus YOR270C, strain vph1, stronger effect = lower value 0.956 | S. cerevisiae deletion strains, locus YOR290C, strain snf2, stronger effect = lower value 1 | S. cerevisiae deletion strains, locus YOR316C, strain cot1, stronger effect = lower value 0.972 | S. cerevisiae deletion strains, locus YPL051W, strain arl3, stronger effect = lower value 0.99 | S. cerevisiae deletion strains, locus YPL055C, strain LGE1, stronger effect = lower value 0.944 | S. cerevisiae deletion strains, locus YPL078C, strain atp4, stronger effect = lower value 0.954 | S. cerevisiae deletion strains, locus YPL106C, strain sse1, stronger effect = lower value 0.982 | S. cerevisiae deletion strains, locus YPL240C, strain hsp82, stronger effect = lower value 0.976 | S. cerevisiae deletion strains, locus YPL241C, strain CIN2, stronger effect = lower value 0.999 | S. cerevisiae deletion strains, locus YPL256C, strain CLN2, stronger effect = lower value 1 | S. cerevisiae deletion strains, locus YPR119W, strain clb2, stronger effect = lower value 0.994 | S. cerevisiae deletion strains, locus YPR141C, strain kar3, stronger effect = lower value 0.979 | S. cerevisiae deletion strains, locus YPR163C, strain tif3, stronger effect = lower value 0.992 | S. cerevisiae deletion strains, locus YPR167C, strain met16, stronger effect = lower value 0.986 | S. cerevisiae deletion strains, strain wtn01, stronger effect = lower value 0.96 | S. cerevisiae strains, strain wild type, stronger effect = lower value 0.996
